Where “and” joins values, the source holds several entries; their conditions need not be identical. Identical values can stand only once. Out of some 5,500 compounds screened, about 2,000 (36%) were called active. Not shown: some 18% with an inconclusive outcome. No stated cut-off is given here; in the data, active means normalized growth mostly below about 0.91 (no sharp cut-off); inconclusive means no clear call, values can overlap the other calls; inactive means mostly above about 0.92. The list shows a part of the results.
Test: chemical genetic growth profiling, strain panel (AID 1159580);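 further: tested at 20 µM; growth read once vehicle control cultures reached saturation at 30 °C; 1 = growth at the plate median or of vehicle wells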
Conditions: S. cerevisiae deletion strains, growth OD

Measured: normalized growth

Cc1cc(O)cc(C)c1Cl
inactive: locus YAL021C, strain ccr4, stronger effect = lower value 0.918 | locus YAL030W, strain snc1, stronger effect = lower value 0.961 | locus YBR021W, strain FUR4, stronger effect = lower value 1.04 | locus YBR171W, strain sec66, stronger effect = lower value 0.912 | locus YBR229C, strain ROT2, stronger effect = lower value 0.993 | locus YBR231C, strain swc5, stronger effect = lower value 0.945 | locus YCL029C, strain bik1, stronger effect = lower value 0.981 | locus YCL069W, strain vba3, stronger effect = lower value 0.929 | locus YDL005C, strain med2, stronger effect = lower value 1.02 | locus YDL035C, strain GPR1, stronger effect = lower value 0.942 | locus YDL040C, strain nat1, stronger effect = lower value 0.968 | locus YDL074C, strain BRE1, stronger effect = lower value 0.968 | locus YDL101C, strain DUN1, stronger effect = lower value 1.01 | locus YDL185W, strain tfp1, stronger effect = lower value 0.988 | locus YDL192W, strain arf1, stronger effect = lower value 1.02 | locus YDR001C, strain nth1, stronger effect = lower value 0.951 | locus YDR069C, strain doa4, stronger effect = lower value 0.992 | locus YDR101C, strain arx1, stronger effect = lower value 0.928 | locus YDR150W, strain NUM1, stronger effect = lower value 0.998 | locus YDR162C, strain NBP2, stronger effect = lower value 0.957 | locus YDR297W, strain sur2, stronger effect = lower value 0.968 | locus YDR318W, strain mcm21, stronger effect = lower value 0.981 | locus YDR334W, strain swr1, stronger effect = lower value 0.957 | locus YDR388W, stronger effect = lower value 1 | locus YDR502C, strain sam2, stronger effect = lower value 0.949 | locus YEL003W, strain gim4, stronger effect = lower value 0.965 | locus YEL037C, strain rad23, stronger effect = lower value 0.953 | locus YEL061C, strain CIN8, stronger effect = lower value 0.988 | locus YER110C, stronger effect = lower value 1 | locus YER155C, strain BEM2, stronger effect = lower value 0.992 | locus YER167W, strain BCK2, stronger effect = lower value 0.975 | locus YFR010W, strain ubp6, stronger effect = lower value 0.93 | locus YGL086W, strain mad1, stronger effect = lower value 0.945 | locus YGL167C, strain pmr1, stronger effect = lower value 0.999 | locus YGL173C, strain kem1, stronger effect = lower value 0.927 | locus YGL227W, strain vid30, stronger effect = lower value 0.949 | locus YGL240W, strain doc1, stronger effect = lower value 0.978 | locus YGL248W, strain PDE1, stronger effect = lower value 0.999 | locus YGR078C, strain PAC10, stronger effect = lower value 0.974 | locus YGR135W, strain pre9, stronger effect = lower value 0.994 | locus YGR252W, strain gcn5, stronger effect = lower value 0.979 | locus YHR013C, strain ard1, stronger effect = lower value 0.97 | locus YHR030C, strain SLT2, stronger effect = lower value 0.995 and 0.921 | locus YHR079C, strain IRE1 (second series), stronger effect = lower value 0.996 | locus YHR079C, strain IRE1, stronger effect = lower value 0.929 | locus YHR094C, strain hxt1, stronger effect = lower value 1 | locus YHR129C, strain ARP1, stronger effect = lower value 0.998 | locus YHR200W, strain rpn10, stronger effect = lower value 0.984 | locus YIL066C, strain RNR3, stronger effect = lower value 0.981 | locus YIL073C, strain SPO22, stronger effect = lower value 1.04 | locus YIL125W, strain kgd1, stronger effect = lower value 0.993 | locus YIR030C, strain dcg1, stronger effect = lower value 0.998 | locus YJL092W, strain hpr5, stronger effect = lower value 0.923 | locus YJL095W, strain BCK1 (second series), stronger effect = lower value 0.951 | locus YJL095W, strain BCK1, stronger effect = lower value 0.986 and 0.94 | locus YJL115W, strain asf1, stronger effect = lower value 0.997 | locus YJL129C, strain trk1, stronger effect = lower value 0.899 | locus YJL134W, strain LCB3, stronger effect = lower value 0.998 | locus YJL154C, strain vps35, stronger effect = lower value 0.96 | locus YJL168C, strain set2, stronger effect = lower value 1 | locus YJL187C, strain SWE1 (second series), stronger effect = lower value 1 | locus YJR043C, strain POL32, stronger effect = lower value 0.96 | locus YJR066W, strain TOR1, stronger effect = lower value 0.955
active: locus YAL026C, strain drs2, stronger effect = lower value 0.831 | locus YBL061C, strain skt5, stronger effect = lower value 0.914 | locus YBR009C, strain hhf1, stronger effect = lower value 0.873 | locus YBR023C, strain chs3, stronger effect = lower value 0.899 | locus YBR279W, strain paf1, stronger effect = lower value 0.899 | locus YCL011C, strain gbp2, stronger effect = lower value 0.906 | locus YCL016C, strain dcc1, stronger effect = lower value 0.892 | locus YCL061C, strain MRC1, stronger effect = lower value 0.916 | locus YCR088W, strain abp1, stronger effect = lower value 0.891 | locus YDR137W, strain rgp1, stronger effect = lower value 0.41 | locus YDR159W, strain sac3, stronger effect = lower value 0.588 | locus YDR195W, strain ref2 1.35 [resistant] | locus YDR335W, strain msn5, stronger effect = lower value 0.898 | locus YDR392W, strain spt3, stronger effect = lower value 0.653 | locus YEL061C, strain CIN8 (second series), stronger effect = lower value 0.898 | locus YER015W, strain faa2, stronger effect = lower value 0.839 | locus YER016W, strain bim1, stronger effect = lower value 0.874 | locus YER111C, strain swi4, stronger effect = lower value 0.905 | locus YER155C, strain BEM2 (second series), stronger effect = lower value 0.603 | locus YGL078C, strain dbp3, stronger effect = lower value 0.919 | locus YGL253W, strain hxk2, stronger effect = lower value 0.895 | locus YHR027C, strain rpn1, stronger effect = lower value 0.838 | locus YHR142W, strain chs7, stronger effect = lower value 0.77 | locus YJL164C, strain tpk1, stronger effect = lower value 0.887 | locus YJL166W, strain qcr8, stronger effect = lower value 0.849

From PubChem BioAssay AID1159580 (chemical genetic matrix, 2015)
